From PubChem BioAssay AID504707 (The Scripps Research Institute Molecular Screening Center, 2011)
In all, about 340,000 compounds went through this assay and about 280 (0.082%) were called active. The sample holds actives, similar compounds and a random draw of the others, so the mix is not that of the screen. A number with no mark means an inactive call.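 Rule for the calls: active = percent activation above the mean of all tested compounds plus 3 SD (cut at about 19% in these data); inactive = the rest.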

These compounds were tested against cAMP-dependent protein kinase type I-alpha regulatory subunit (Bos taurus) + cAMP-dependent protein kinase catalytic subunit beta (Mus musculus) (UniProt P00514+P68181) (assay: compounds dissociating PKAc from R1A subunit – biochemical, fluorescence polarization, Cy5-IP20, bovine R1A, mouse PKAc, primary screen (AID 504707;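 note: higher means more PKAc released from R1A so a rise in polarization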)). Settings: PKA-R1A dissociation, at 11.4 µM, active compounds read high, scaled: DMSO 0%, 113 µM cGMP 100%.
Work on CCc1noc(C)c1C(=O)OCC(=O)c1ccc(NC(=O)CC(C)C)cc1 yielded an activation of -17.9%.
With Cc1ccc2nc3c(cc(C(=O)NCCc4ccccc4)c(=N)n3CC3CCCO3)c(=O)n2c1 (configuration not stated) the activation was 20.5% (active).
C[C@H](CO)N1C[C@H](C)[C@@H](CN(C)S(=O)(=O)c2ccc(Oc3ccccc3)cc2)OCc2cn(nn2)CCCC1=O was tested, and the activation was 1.58%.
CCS(=O)(=O)N1Cc2ccccc2CC1C(=O)Nc1nc2ccc(F)cc2s1 (configuration not stated) showed an activation of 5.39%.
For Cc1ccc(C(=O)O)cc1-c1ccc(/C=C2\SC(=O)N(CC(=O)Nc3ccc4c(c3)OCO4)C2=O)o1, the activation was 0.69%.
CCOC(=O)c1cnc(SC)nc1Sc1ccc(Cl)cc1Cl gave an activation of -0.11%.
With COc1ccc([C@H]2C[C@@H](n3cc(COC(=O)c4ccccc4)nn3)[C@H](O)CN2C(=O)c2cccs2)cc1 the activation was -9.97%.
In the case of COc1ccc(CNc2nnnn2C)cc1, the activation is reported as 19.2% (active).
In the case of C#CCN(C[C@H]1[C@H](OC(=O)NC2CCCC2)[C@H](OC(=O)NC2CCCC2)C[C@H]2C(=O)N(c3ccccc3)C(=O)[C@@H]12)S(=O)(=O)c1ccc(C)cc1, the activation is reported as 7.98%.
Work on C[C@H](CO)N1C[C@H](C)[C@@H](CN(C)Cc2ccc3c(c2)OCO3)OCc2cnnn2CCCC1=O yielded an activation of -8.89%.
Cc1cc(C)c(C#N)c(SCC(=O)NN2CC(=O)N(c3ccccc3F)CC2=O)n1 gave an activation of -8.96%.
Compound CCOc1ccc(CCNC(=O)COC(=O)c2ccc(C)c(S(=O)(=O)N3CCOCC3)c2)cc1OCC has an activation of -10.3%.
In the case of c1ccc(Cn2nnc3c(NCC4CC4)ncnc32)cc1, the activation is reported as 5.88%.
Cc1ccc(CCNC(=O)c2ccc3nc4ccccc4c(=O)n3c2)cc1 was tested, and the activation was 1.64%.
In the case of Cc1cccc(NS(=O)(=O)c2cc(Cl)ccc2Cl)n1, the activation is reported as -4.38%.
In the case of COc1ccc(NC(=O)c2ccc(C#CC(C)(C)O)cc2)cc1, the activation is reported as 23.1% (active).
Compound CC(C)CCC(=O)Nc1cc(S(=O)(=O)N2CCOCC2)ccc1N1CCCC1 has an activation of -1.93%.
O=C(NCC(F)(F)F)c1ccc(S(=O)(=O)NCCc2ccc3c(c2)OCCO3)cc1 was tested, and the activation was -0.03%.
With CC(=NNC(N)=O)C1CC2CCC1CC2 (configuration not stated) the activation was -3.74%.
Work on CN(C)C(CNC(=O)c1cccc(S(=O)(=O)N2CCc3ccccc3C2)c1)c1ccccc1 (configuration not stated) yielded an activation of -0.91%.
Work on C[C@H]1CN([C@@H](C)CO)C(=O)CCCn2cc(nn2)CO[C@@H]1CN(C)S(=O)(=O)c1ccccc1C#N yielded an activation of -3.32%.
In the case of CCCc1ccc(S(=O)(=O)N2CCN(C(=O)c3cc(C)on3)CC2)cc1, the activation is reported as 8.59%.
With COc1ccc(N)cc1NC(=O)CN1CCOCC1 the activation was 8.37%.
Work on CC(C)c1cc(C(=O)N(C)C2CCCN(Cc3ccccc3F)C2)n(C)n1 (configuration not stated) yielded an activation of -3.3%.
For Cn1ncc2c(NNC(=O)Cc3cccc4ccccc34)ncnc21, the activation was -20.9%.
In the case of O=C(COc1ccc(S(=O)(=O)N2CCCC2)cc1[N+](=O)[O-])N1CCCCC1, the activation is reported as -0.2%.
CN(C(=O)CSc1nnc(Nc2ccccc2)s1)C1CCS(=O)(=O)C1 (configuration not stated) was tested, and the activation was 19.6% (active).
In the case of CC(=O)N1CCc2cc(S(=O)(=O)NC3CCCCC3)ccc21, the activation is reported as 5.76%.
Work on COCOCCn1cc(CN2CCS(=O)(=O)N(Cc3ccc(-c4ccccc4)cc3)C(CC(C)C)C2=O)nn1 (configuration not stated) yielded an activation of -7.1%.
For CCOC(=O)C1CCN(C(=O)c2ccc3c(=O)n4nc(Nc5ccccc5CC)sc4nc3c2)CC1, the activation was -0.99%.
CC(=O)Nc1ccc(C=CC(=O)c2ccc([N+](=O)[O-])cc2)cc1 was tested, and the activation was 4.15%.
NS(=O)(=O)c1ccc(CNC(=O)c2cc(S(=O)(=O)N3CCOCC3)ccc2N2CCCC2)cc1 gave an activation of -1.96%.
In the case of CC(=O)Nc1ccc(SCC(=O)NC(=O)c2ccc(Cl)cc2)cc1, the activation is reported as 2.13%.
Work on C[C@H](CO)N1C[C@H](C)[C@@H](CN(C)C(=O)c2cccc(F)c2)Oc2cc(-c3cncnc3)ccc2S1(=O)=O yielded an activation of 0.35%.
For CCOC(=O)c1cnn2c(SC)ncnc12, the activation was 1.57%.
For O=S(=O)(c1ccc(Cl)s1)N1CCC2(CC1)OCCO2, the activation was -0.53%.
COc1cccc(NC(=O)CN(C)C(=O)c2cc(Cl)nc3ccccc23)c1 gave an activation of 9.02%.
With CNC(=O)C[C@H]1C(=O)N(c2ccc(OC)cc2)C[C@@H]1Cc1ccccc1 the activation was -2.17%.
COc1ccc(NC(=O)COC(=O)C2COc3ccccc3O2)cc1 (configuration not stated) showed an activation of 11.1%.
Work on CSCCC1NC(=O)N(CC(=O)Nc2cccc(S(=O)(=O)N3CCCCCC3)c2)C1=O (configuration not stated) yielded an activation of 4.33%.
Compound C#CCN(C[C@@H]1[C@@H](OC(=O)NC2CC2)[C@@H](OC(=O)NC2CC2)Cn2c(=O)ccc(=O)n21)S(=O)(=O)c1ccc(C)cc1 has an activation of -6.57%.
Work on Cc1cccc(S(=O)(=O)N(C)C[C@H]2OCc3cnnn3CCCC(=O)N([C@@H](C)CO)C[C@H]2C)c1 yielded an activation of 7.92%.
COC(=O)[C@H]1Cc2cnoc2C[C@]1(C)C(=O)O was tested, and the activation was 4.79%.
O=C(CCCN1C(=O)C(c2ccccc2)Oc2cccnc21)Nc1ccccc1Br (configuration not stated) was tested, and the activation was -1.04%.
O=C(O)C1=C(C(=O)O)C2CCC1C2 gave an activation of 7.53%.
Compound COc1ccc(S(=O)(=O)N2CCC(C(=O)NCCC(=O)NCCc3cccc(F)c3)CC2)cc1 has an activation of -4.12%.
CCOc1cc(C(=O)Nc2c(C)ccc3nsnc23)cc(OCC)c1OCC was tested, and the activation was 19.5% (active).
N#Cc1ccccc1CN1C(=O)S/C(=C/c2cccn2-c2cccc(C(=O)O)c2)C1=O was tested, and the activation was 26.4% (active).
With O=C(ON=C1CCN(S(=O)(=O)c2ccccc2)CC1)c1ccc(Cl)cc1 the activation was 6.75%.
For COc1ccccc1N1CC(C(=O)Nc2nnc(SCC(=O)NCC3CCCO3)s2)CC1=O (configuration not stated), the activation was 0.23%.
In the case of O=C1CC[C@@H](C(=O)N2CSC[C@@H]2C(=O)Nc2ccc(C(F)(F)F)cc2)N1, the activation is reported as 0.56%.
Cc1ccc(NC(=O)COC(=O)CN2CCSC2=O)cc1F was tested, and the activation was -5.13%.
